# Assay results as given in the supplement of paper PMC8728848.
# The entries come from a sample that favours the strongest signals as a whole.
# Experiments:
# Assay in all cases: glycan array binding signal (z-score within array); higher = stronger binding
# Conditions in all cases: glycan notation: IUPAC condensed, linker removed
# [1] = biological target: Fuc(a1-2)Gal(b1-3)GlcNAc(b1-2)Man(a1-3)[Fuc(a1-2)Gal(b1-3)GlcNAc(b1-2)Man(a1-6)]Man(b1-4)GlcNAc(b1-4)GlcNAc
# Procedure, shortened: (§1)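 Arrays were curated from the Consortium for Functional Glycomics database, 3228 in total, and kept only where the protein sequence was available. Binding is expressed as a within-array Z-score. This score was averaged across arrays of the same protein sequence at different concentrations or buffers and across linkers, and negative values can be read as non-binding.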
# [2] = biological target: Fuc(a1-2)Gal(b1-3)GlcNAc(b1-3)GalNAc
# Procedure, shortened: as §1
# [3] = biological target: Fuc(a1-2)Gal(b1-3)[Fuc(a1-4)]GlcNAc
# Procedure, shortened: as §1
# [4] = biological target: Fuc(a1-2)Gal(b1-3)[Fuc(a1-4)]GlcNAc(b1-3)[Gal(b1-4)GlcNAc(b1-6)]Gal(b1-4)Glc
# Procedure, shortened: as §1
# [5] = biological target: Fuc(a1-2)Gal(b1-4)GlcNAc(b1-2)[Fuc(a1-2)Gal(b1-4)GlcNAc(b1-4)]Man(a1-3)[Fuc(a1-2)Gal(b1-4)GlcNAc(b1-2)Man(a1-6)]Man(b1-4)GlcNAc(b1-4)GlcNAc
# Procedure, shortened: as §1
# [6] = biological target: Fuc(a1-2)Gal(b1-4)GlcNAc(b1-3)Gal(b1-4)GlcNAc
# Procedure, shortened: as §1
# [7] = biological target: Fuc(a1-2)Gal6S(b1-4)Glc6S
# Procedure, shortened: as §1
# [8] = biological target: Fuc(a1-2)[Gal(a1-3)]Gal(b1-3)GlcNAc
# Procedure, shortened: as §1
# [9] = biological target: Fuc(a1-2)[Gal(a1-3)]Gal(b1-4)GlcNAc
# Procedure, shortened: as §1
# [10] = biological target: Fuc(a1-2)[Gal(a1-3)]Gal(b1-4)GlcNAc(b1-2)Man(a1-3)[Fuc(a1-2)[Gal(a1-3)]Gal(b1-4)GlcNAc(b1-2)Man(a1-6)]Man(b1-4)GlcNAc(b1-4)GlcNAc
# Procedure, shortened: as §1
# [11] = biological target: Fuc(a1-2)[GalNAc(a1-4)]Gal(b1-4)GlcNAc
# Procedure, shortened: as §1
# [12] = biological target: Fuc(a1-3)[Gal(b1-4)]GlcNAc(b1-2)Man(a1-3)[Fuc(a1-3)[Gal(b1-4)]GlcNAc(b1-2)Man(a1-6)]Man(b1-4)GlcNAc(b1-4)[Fuc(a1-6)]GlcNAc
# Procedure, shortened: as §1
# [13] = biological target: Fuc(a1-3)[Gal3S(b1-4)]GlcNAc6S
# Procedure, shortened: as §1
# [14] = biological target: Gal(a1-3)[Gal(a1-4)]Gal(b1-4)GlcNAc
# Procedure, shortened: as §1
# [15] = biological target: Gal(a1-4)Gal(b1-3)GlcNAc(b1-2)Man(a1-3)[Gal(a1-4)Gal(b1-3)GlcNAc(b1-2)Man(a1-6)]Man(b1-4)GlcNAc(b1-4)GlcNAc
# Procedure, shortened: as §1
# [16] = biological target: Gal(b1-3)GlcNAc(b1-2)Man(a1-3)[GlcNAc(b1-4)][Gal(b1-3)GlcNAc(b1-2)Man(a1-6)]Man(b1-4)GlcNAc(b1-4)GlcNAc
# Procedure, shortened: as §1
# [17] = biological target: Gal(b1-4)GalNAc(b1-3)[Fuc(a1-2)]Gal(b1-4)GlcNAc
# Procedure, shortened: as §1
# [18] = biological target: Gal(b1-4)GlcNAc(a1-6)Gal(b1-4)GlcNAc
# Procedure, shortened: as §1
# [19] = biological target: Gal(b1-4)GlcNAc(b1-2)Man(a1-3)Man(b1-4)GlcNAc(b1-4)GlcNAc
# Procedure, shortened: as §1
# [20] = biological target: Gal(b1-4)GlcNAc(b1-2)Man(a1-3)[Gal(b1-4)GlcNAc(b1-2)Man(a1-6)][GlcNAc(b1-4)]Man(b1-4)GlcNAc(b1-4)[Fuc(a1-6)]GlcNAc
# Procedure, shortened: as §1
# [21] = biological target: Gal(b1-4)GlcNAc(b1-2)[Gal(b1-4)GlcNAc(b1-6)]Man(a1-6)[GlcNAc(b1-4)][Gal(b1-4)GlcNAc(b1-2)Man(a1-3)]Man(b1-4)GlcNAc(b1-4)GlcNAc
# Procedure, shortened: as §1
# [22] = biological target: Gal(b1-4)GlcNAc(b1-2)[Gal(b1-4)GlcNAc(b1-6)]Man(a1-6)[GlcNAc(b1-4)][Gal(b1-4)GlcNAc(b1-2)[Gal(b1-4)GlcNAc(b1-4)]Man(a1-3)]Man(b1-4)GlcNAc(b1-4)[Fuc(a1-6)]GlcNAc
# Procedure, shortened: as §1
# [23] = biological target: Gal(b1-4)GlcNAc(b1-3)Gal(b1-3)GalNAc
# Procedure, shortened: as §1
# [24] = biological target: Gal(b1-4)GlcNAc(b1-3)Gal(b1-4)GlcNAc(b1-3)Gal(b1-4)GlcNAc
# Procedure, shortened: as §1
# [25] = biological target: Gal(b1-4)GlcNAc(b1-3)Gal(b1-4)GlcNAc(b1-3)Gal(b1-4)GlcNAc(b1-2)Man(a1-3)[Gal(b1-4)GlcNAc(b1-3)Gal(b1-4)GlcNAc(b1-3)Gal(b1-4)GlcNAc(b1-2)Man(a1-6)]Man(b1-4)GlcNAc(b1-4)GlcNAc
# Procedure, shortened: as §1
# [26] = biological target: Gal(b1-4)GlcNAc(b1-3)Gal(b1-4)GlcNAc(b1-3)Gal(b1-4)GlcNAc(b1-3)Gal(b1-4)GlcNAc(b1-2)Man(a1-3)[Gal(b1-4)GlcNAc(b1-3)Gal(b1-4)GlcNAc(b1-3)Gal(b1-4)GlcNAc(b1-3)Gal(b1-4)GlcNAc(b1-2)Man(a1-6)]Man(b1-4)GlcNAc(b1-4)[Fuc(a1-6)]GlcNAc
# Procedure, shortened: as §1
# [27] = biological target: Gal(b1-4)GlcNAc(b1-3)Gal(b1-4)[Fuc(a1-3)]GlcNAc(b1-3)Gal(b1-4)[Fuc(a1-3)]GlcNAc
# Procedure, shortened: as §1
binder,measurement,setting,value
PX9961M-bvu-482-23-482 (Bacteroides vulgatus) (protein) WLDLAPSTQVDTETSINVLSDIEFTLNGIYSTMQSSDAYSGRLVYYGDVTGDDMQAVSSTKRTGNYYRFNFTKDNGPSSHWSYLYSIIQNCNLILMNVDKLSIDEDETEYKNDLKGQALAIRGMALFDLTRIFGYPYLKDNGASLGVPIVKELSTIDSKPARNTVAECYTEIISDLKNSTELLSGDFNKGKVNRWAAMTLLSRVYLYKGEYNEALTMAENAIKGAEKEGYALWTNEEYPTAWGNDASASNPGEILFEIVNLTTDSPGKESMGYLNSYNGYDDMCITCSFYQLLKKDPKDVRLKILSFDKKYYAYVNKYQPQQGENITDANIPLIRLSEAYLNAAEAAVQTGDNAKAVKYLNSIVQRANPENSVEGKTLTLENVLDERRKELVAEGHRMYDVIRNGMTVKRIDVKDSDINKTKHNTAYMEYDWNFHKILLPIPKKEMDANPNMKQNPGYVD,glycan array binding signal (z-score),[1],0.321
same,glycan array binding signal (z-score),[2],-1.09
same,glycan array binding signal (z-score),[3],-0.893
same,glycan array binding signal (z-score),[4],0.057
same,glycan array binding signal (z-score),[5],1.74
same,glycan array binding signal (z-score),[6],-1.33
same,glycan array binding signal (z-score),[7],0.138
same,glycan array binding signal (z-score),[8],-0.45
same,glycan array binding signal (z-score),[9],-0.597
same,glycan array binding signal (z-score),[10],1.68
same,glycan array binding signal (z-score),[11],-0.779
same,glycan array binding signal (z-score),[12],1.97
same,glycan array binding signal (z-score),[13],-0.788
same,glycan array binding signal (z-score),[14],4.04
same,glycan array binding signal (z-score),[15],1.92
same,glycan array binding signal (z-score),[16],-0.064
same,glycan array binding signal (z-score),[17],-0.62
same,glycan array binding signal (z-score),[18],1.66
same,glycan array binding signal (z-score),[19],0.327
same,glycan array binding signal (z-score),[20],0.416
same,glycan array binding signal (z-score),[21],-0.402
same,glycan array binding signal (z-score),[22],-0.596
same,glycan array binding signal (z-score),[23],-1.18
same,glycan array binding signal (z-score),[24],-0.219
same,glycan array binding signal (z-score),[25],1.88
same,glycan array binding signal (z-score),[26],0.966
same,glycan array binding signal (z-score),[27],-0.719
